Assay outcomes (PubChem BioAssay)
Compounds with a hit are over-represented: about 1.5% of the library has one in this group of screens.
Bcl-xL primary: inhibitors of human Bcl-xL | Q07817 | 320,000 tested, 0.7% active | GST-Bcl-xL / FITC-Bim BH3 peptide fluorescence polarization | inhibition, % at 10.9 µM;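 active = inhibition above the mean of all tested compounds plus 3 SD, cutoff set per campaign, cut at about 30% in these data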;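 note: inhibitors lower millipolarization by displacing the labeled peptide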
MEX-5 binding: C. elegans MEX-5 TCR-2 RNA binding activity. activity score (negative = inhibition of binding), % at 10 µM. MEX-5/FITC-TCR2 RNA binding, fluorescence polarization; stronger effect = lower value. Q9XUB2. 300,000 tested, 0.38% active;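 active = inhibition past about -25% in most replicates, and total fluorescence under double the plate's negative control median, limit read from the data; inconclusive = replicates evenly split on the limit, or fluorescence at least double controls; inactive = too little inhibition in most replicates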
GLD-1 RNA inh: GLD-1-TGE RNA interaction inhibition (C. elegans) | AID 2280 | Q17339 | inhibition, % at 5.96 µM | 320,000 tested, 0.44% active | purified GLD-1 + fluorescein TGE RNA, fluorescence polarization;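 active = percent inhibition above a per-plate cutoff, the plate mean of test compounds plus 3 SD, cut at about 30% in these data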
EBV gp42 inh: blocks Epstein-Barr virus glycoprotein 42 binding | Q1HVG2 | Fluorescence polarization binding assay, mP read-out | inhibition, % (tested at 21.74 µM) | 220,000 tested, 0.42% active; in the data active = inhibition above about 50%
eLon inh: inhibits E. coli Lon protease | 360,000 tested, 0.42% active | inhibition, % at 7.94 µM | AID 602123 | P0A9M0 | purified E. coli Lon protease, fluorescence polarization; in the data active = inhibition above about 13%, passing the limit was not always enough
Target sequence (P0A9M0 whole entry, looked up): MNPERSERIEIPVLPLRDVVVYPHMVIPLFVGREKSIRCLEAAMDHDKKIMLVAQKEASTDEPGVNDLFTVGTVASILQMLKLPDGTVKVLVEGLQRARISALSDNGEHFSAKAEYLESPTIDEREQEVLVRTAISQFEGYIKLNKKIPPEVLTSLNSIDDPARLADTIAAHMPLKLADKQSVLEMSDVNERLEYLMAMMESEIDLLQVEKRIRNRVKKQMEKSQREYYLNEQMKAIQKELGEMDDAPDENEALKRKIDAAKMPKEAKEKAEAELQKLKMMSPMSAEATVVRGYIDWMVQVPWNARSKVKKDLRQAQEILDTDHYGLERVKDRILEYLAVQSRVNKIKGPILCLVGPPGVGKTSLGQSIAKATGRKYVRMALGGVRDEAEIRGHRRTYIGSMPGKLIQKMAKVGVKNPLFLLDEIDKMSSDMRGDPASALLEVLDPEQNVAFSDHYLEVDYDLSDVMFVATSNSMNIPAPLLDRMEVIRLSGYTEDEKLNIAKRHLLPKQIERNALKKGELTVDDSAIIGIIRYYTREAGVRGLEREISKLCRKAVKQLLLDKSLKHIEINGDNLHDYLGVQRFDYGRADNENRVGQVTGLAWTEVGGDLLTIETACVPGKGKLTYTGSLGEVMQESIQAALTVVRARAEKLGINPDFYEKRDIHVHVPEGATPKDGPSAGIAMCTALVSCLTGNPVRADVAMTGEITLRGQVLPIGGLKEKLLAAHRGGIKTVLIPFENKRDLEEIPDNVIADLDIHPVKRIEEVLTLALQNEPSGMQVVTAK
MCL1 BIM primary: disrupts human MCL1 binding to BIM-BH3 peptide; GST-MCL1 / FITC-Bim-BH3 fluorescence polarization; inhibition, % at 10.9 µM; 320,000 tested, 0.68% active;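 active = inhibition above the mean inhibition of all tested compounds plus 3 SD, set per campaign, cut at about 40% in these data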;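 note: higher means more loss of mP so more displacement of Bim peptide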
BCLXL inh confirm: counter-screen for MCL1 inhibitors: confirmation of human Bcl-xL inhibitors. 1,700 tested, 54% active. AID 2166. GST-Bcl-xL / FITC-Bim BH3 peptide FP binding. inhibition, % at 10.9 µM. shares compounds with MCL1 BIM primary;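 active = inhibition above a cutoff equal to the mean inhibition of all tested compounds plus 3 SD, cut at about 30% in these data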
MCL1 inh confirm: MCL1-BIM-BH3 interaction inhibition, confirmation; shares compounds with MCL1 BIM primary; AID 2168; GST-MCL1 / FITC-Bim-BH3 fluorescence polarization; 1,700 tested, 61% active; inhibition, % at 10.9 µM;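 active = inhibition above the average of all tested compounds plus 3 SD, cut at about 40% in these data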
GLD-1 TGE cf: GLD-1 TGE RNA interaction inhibition, confirmation. shares compounds with GLD-1 RNA inh. GLD-1/FL-TGE RNA fluorescence polarization, biochemical. inhibition, % at 5.96 µM. 550 tested, 10% active. AID 2459;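 active = average inhibition across triplicates above the hit cutoff set in the primary screen, cut at about 32% in these data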
E coli Lon conf: confirmation of E. coli Lon protease inhibitors; shares compounds with eLon inh; purified E. coli Lon, fluorescence polarization; inhibition, % at 7.94 µM; 1,400 tested, 31% active; AID 602230; in the data active = inhibition above about 16%
A number is an active result.

For Cc1ccc(OC(=O)N(C)C[C@@H]2OCc3cnnn3CCCC(=O)N([C@@H](C)CO)C[C@@H]2C)cc1 the results were eLon inh inactive.
O=[N+]([O-])c1ccc(N2CCCCCC2)c2nonc12 was read as Bcl-xL primary 132.1, MEX-5 binding inconclusive, GLD-1 RNA inh 137.7, eLon inh 61.4, MCL1 BIM primary 149.5, BCLXL inh confirm 107.7, MCL1 inh confirm 113.4 and E coli Lon conf 20.7.
Screening Cc1cc2c(C(F)(F)F)cc(=O)oc2c2c1NCCC2 returned Bcl-xL primary 112.2, MEX-5 binding inactive, GLD-1 RNA inh 111.7, EBV gp42 inh inactive, eLon inh 65.2, MCL1 BIM primary 145.6, BCLXL inh confirm 94.6, MCL1 inh confirm 93.6 and E coli Lon conf 62.4.
For O=c1cc(C(F)(F)F)c2cc3c4c(c2o1)CCCN4CCC3 the results were Bcl-xL primary active, MEX-5 binding inconclusive, GLD-1 RNA inh active, EBV gp42 inh 149.6, eLon inh active, MCL1 BIM primary active, BCLXL inh confirm 179.4, MCL1 inh confirm active and E coli Lon conf 167.0.
For CN1CCc2cc3c(c4c2C1Cc1ccccc1-4)OCO3 (stereo not given) the results were Bcl-xL primary 165.5, MEX-5 binding inconclusive, GLD-1 RNA inh 94.4, eLon inh 148.2, MCL1 BIM primary active, BCLXL inh confirm 77.3, MCL1 inh confirm 86.8 and E coli Lon conf 98.7.
Cc1ccsc1C(=O)C1CCCN(Cc2sc(N(C)C)nc2Cl)C1 (stereo not given) was read as Bcl-xL primary inactive, MEX-5 binding inactive, GLD-1 RNA inh inactive, EBV gp42 inh inactive, eLon inh inactive and MCL1 BIM primary inactive.
CCNc1nc(NC(C)(C)C)nc(SC)n1 was read as Bcl-xL primary inactive, MEX-5 binding inactive, GLD-1 RNA inh inactive, eLon inh inactive and MCL1 BIM primary inactive.
`CCCC[n+]1cc(=N)o[n-]1` gave Bcl-xL primary inactive, MEX-5 binding inactive, GLD-1 RNA inh inactive, eLon inh inactive and MCL1 BIM primary inactive.
COc1cc2c(cc1OC)-c1c(OC)c(OC)c(OC)c3ccnc(c13)C2=O was read as Bcl-xL primary 51.9, MEX-5 binding -82.5, GLD-1 RNA inh 40.8, EBV gp42 inh inactive, MCL1 BIM primary 54.8, BCLXL inh confirm 58.6, MCL1 inh confirm 56.1 and GLD-1 TGE cf 41.0.
For CCOC(=O)C1CCN(C(C)C(=O)c2c[nH]c3ccccc23)CC1 (stereo not given) the results were Bcl-xL primary inactive, MEX-5 binding inactive, GLD-1 RNA inh inactive, eLon inh inactive and MCL1 BIM primary inactive.
Screening Nc1ccc2nonc2c1[N+](=O)[O-] returned Bcl-xL primary active, MEX-5 binding inconclusive, GLD-1 RNA inh active, EBV gp42 inh 193.8, eLon inh 193.5, MCL1 BIM primary active, BCLXL inh confirm active, MCL1 inh confirm active, GLD-1 TGE cf 158.3 and E coli Lon conf active.
`CC/C(=N\N1CCCCCC1)c1c(O)n(-c2ccccc2C)c(=O)[nH]c1=O` gave Bcl-xL primary inactive, MEX-5 binding inactive, GLD-1 RNA inh inactive, EBV gp42 inh inactive, eLon inh inactive and MCL1 BIM primary inactive.
`C[n+]1c(-c2ccccc2)c2cc(N)ccc2c2ccc(N)cc21` gave Bcl-xL primary 155.5, MEX-5 binding -90.3, GLD-1 RNA inh 135.5, eLon inh 154.1, MCL1 BIM primary active, BCLXL inh confirm 188.6, MCL1 inh confirm active and E coli Lon conf 76.0.
